According to the supplement of paper PMC10849652:
The full data set covers some 7,900 targets. This sample favours those with a hit. About 0.6% of all pairs of compound and target were hits. Values without a mark were called inactive.

How the values were obtained:
Test in all cases: log2 fold change, soluble protein after heating vs DMSO (PISA); higher = thermal stabilisation; K562 cells, 10 uM, 30 min; active = over 0.2 and 3.5 SD of the protein, either way, in both replicates (recomputed)
[1] = compound: C#Cc1cccc(Nc2ncnc3cc(OCCOC)c(OCCOC)cc23)c1 [erlotinib]
Method in brief: (§1)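 K562 cells at 2×10^6 cells/mL were treated for 30 min with 10 μM compound, and aliquots were heated for 3 min over 48°C-58°C before pooling. Extraction used PBS with 0.5% NP-40 at 4°C, and soluble protein was the supernatant after 21,000xg for 90 min, measured by TMTpro 16plex LC-MS/MS with channel sums equalised. Thermal stability values, relative to control samples and from duplicates, are log2 fold changes.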

[2] = compound: C/C(=N\NC(=O)C1=CC(=CC=C1)S(=O)(=O)N2CCOCC2)/C3=C(C=CC(=C3)Cl)O
Method in brief: as §1

[3] = compound: C1=CC(=C(C=C1Cl)C2=NC3=NC=CN=C3C(=N2)NC4=CC=NC=C4)F
Method in brief: as §1

[4] = compound: C1=CC(=CC=C1C2=NC3=C(N2)C=C(C=C3)C(=O)N)OC4=CC=C(C=C4)Cl
Method in brief: as §1

[5] = compound: C1=CC2=C(C=CC(=C2)/C=C\3/C(=O)NC(=NCC4=CC=CS4)S3)N=C1
Method in brief: as §1

[6] = compound: C1=CC2=NC=CN=C2C=C1/C=C/3\C(=O)NC(=O)S3
Method in brief: as §1

[7] = compound: C1=CC=C(C=C1)C2=NC(=C(N2)C3=CC=NC=C3)C4=CC(=C(C=C4)Cl)O
Method in brief: as §1

[8] = compound: C1=CC=C2C(=C1)C3=NNC4=CC=CC(=C43)C2=O
Method in brief: as §1

[9] = compound: C1CCN(C1)C(=O)NC2=CC=CC(=C2)NC3=NC=C(C(=N3)NCCC4=CN=CN4)Br
Method in brief: as §1

[10] = compound: C1CN(CCC1(CC2=CC=C(C=C2)Cl)N)C3=NC=NC4=C3C=CN4
Method in brief: as §1

[11] = compound: C1COCCN1CCN2C3=CC=CC=C3N=C2NC(=O)C4=CC(=CC=C4)[N+](=O)[O-] [IRAK-1-4 Inhibitor I]
Method in brief: as §1

[12] = compound: C=CC(=O)N1CCC[C@@H](n2nc(-c3ccc(Oc4ccccc4)cc3)c3c(N)ncnc32)C1 [ibrutinib]
Method in brief: as §1

[13] = compound: CC(=O)c1cnc2ccc(-c3cc(Cl)c(O)c(Cl)c3)nc2c1N[C@H]1CC[C@H](CN(C)C)CC1
Method in brief: as §1

[14] = compound: CC(C)(C)Cn1c(N)nc2ccc(-c3[nH]c(C(C)(C)C)nc3-c3ccc(F)cc3)nc21 [ralimetinib]
Method in brief: as §1

[15] = compound: CC(C)(O)CC(=O)NCCn1ccc2ncnc(Nc3ccc(Oc4cccc(C(F)(F)F)c4)c(Cl)c3)c21
Method in brief: as §1

[16] = compound: CC(C)C1=C2N=C(C=C(N2N=C1)NCC3=CC=CC=C3)NCCCCCCN
Method in brief: as §1

[17] = compound: CC(C)C[C@@H](C=O)NC(=O)[C@H](CC(C)C)NC(=O)[C@H](CC(C)C)NC(=O)OCc1ccccc1
Method in brief: as §1

[18] = compound: CC(C)N(C[C@H]1O[C@@H](n2cnc3c(N)ncnc32)[C@H](O)[C@@H]1O)[C@H]1C[C@@H](CCc2nc3cc(C(C)(C)C)ccc3[nH]2)C1 [pinometostat]
Method in brief: as §1

[19] = compound: CC1=C(C(CC(=O)N1)C2=CC=C(C=C2)C(F)(F)F)C(=O)NC3=C(C=C4C(=C3)C=NN4)F
Method in brief: as §1

[20] = compound: CC1=C(C2=C(C=C1)C(=O)C3=CC=CC=C3N2CCCN)C
Method in brief: as §1

UniProt O95169, sequence (O95169 whole entry, looked up): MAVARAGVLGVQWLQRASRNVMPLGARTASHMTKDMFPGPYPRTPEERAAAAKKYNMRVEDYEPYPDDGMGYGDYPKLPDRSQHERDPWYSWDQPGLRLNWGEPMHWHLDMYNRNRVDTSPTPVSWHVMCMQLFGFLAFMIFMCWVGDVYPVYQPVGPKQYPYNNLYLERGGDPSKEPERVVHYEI
UniProt Q9UH92, sequence (Q9UH92 whole entry, looked up): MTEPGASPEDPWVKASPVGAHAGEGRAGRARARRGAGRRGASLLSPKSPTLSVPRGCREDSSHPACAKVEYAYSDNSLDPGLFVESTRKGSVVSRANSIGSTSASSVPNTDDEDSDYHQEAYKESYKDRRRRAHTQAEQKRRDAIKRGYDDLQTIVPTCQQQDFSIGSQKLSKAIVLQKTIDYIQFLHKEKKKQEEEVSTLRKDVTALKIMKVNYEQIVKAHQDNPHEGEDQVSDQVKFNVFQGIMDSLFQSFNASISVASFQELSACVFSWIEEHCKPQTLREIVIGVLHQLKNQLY
UniProt Q8WUY8, sequence (Q8WUY8 whole entry, looked up): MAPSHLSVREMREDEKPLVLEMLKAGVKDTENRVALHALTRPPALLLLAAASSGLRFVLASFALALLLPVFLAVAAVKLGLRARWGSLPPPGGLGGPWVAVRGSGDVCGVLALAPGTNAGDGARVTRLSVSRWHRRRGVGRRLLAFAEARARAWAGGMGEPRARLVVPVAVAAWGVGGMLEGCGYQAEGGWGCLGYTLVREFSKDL
UniProt P11586, sequence (P11586 whole entry, looked up): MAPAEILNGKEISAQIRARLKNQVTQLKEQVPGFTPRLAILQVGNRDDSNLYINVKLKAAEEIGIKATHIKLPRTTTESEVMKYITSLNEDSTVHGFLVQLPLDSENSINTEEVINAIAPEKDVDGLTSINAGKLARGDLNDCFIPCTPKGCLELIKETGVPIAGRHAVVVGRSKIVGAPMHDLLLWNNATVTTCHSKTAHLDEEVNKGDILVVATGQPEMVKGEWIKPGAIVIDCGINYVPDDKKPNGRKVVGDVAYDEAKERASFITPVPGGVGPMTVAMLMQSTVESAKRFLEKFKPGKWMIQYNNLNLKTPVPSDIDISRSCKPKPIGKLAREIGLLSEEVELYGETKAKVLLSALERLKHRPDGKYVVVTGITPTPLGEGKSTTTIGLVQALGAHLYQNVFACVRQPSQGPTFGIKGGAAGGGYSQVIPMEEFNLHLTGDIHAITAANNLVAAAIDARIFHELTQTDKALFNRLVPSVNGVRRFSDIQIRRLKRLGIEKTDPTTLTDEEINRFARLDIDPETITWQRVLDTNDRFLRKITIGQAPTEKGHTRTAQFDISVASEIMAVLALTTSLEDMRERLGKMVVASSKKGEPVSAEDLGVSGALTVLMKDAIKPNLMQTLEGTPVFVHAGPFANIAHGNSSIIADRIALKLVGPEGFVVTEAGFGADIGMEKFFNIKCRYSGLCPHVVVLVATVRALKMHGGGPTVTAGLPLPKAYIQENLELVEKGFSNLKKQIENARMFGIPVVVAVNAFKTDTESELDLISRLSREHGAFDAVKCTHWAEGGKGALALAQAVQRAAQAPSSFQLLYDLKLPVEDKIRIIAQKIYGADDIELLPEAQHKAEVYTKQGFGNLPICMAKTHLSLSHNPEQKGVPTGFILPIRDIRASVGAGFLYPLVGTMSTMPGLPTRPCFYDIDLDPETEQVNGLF
UniProt O00483, sequence (O00483 whole entry, looked up): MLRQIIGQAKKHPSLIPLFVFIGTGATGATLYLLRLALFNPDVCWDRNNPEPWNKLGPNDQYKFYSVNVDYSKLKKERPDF
UniProt P15559, sequence (P15559 whole entry, looked up): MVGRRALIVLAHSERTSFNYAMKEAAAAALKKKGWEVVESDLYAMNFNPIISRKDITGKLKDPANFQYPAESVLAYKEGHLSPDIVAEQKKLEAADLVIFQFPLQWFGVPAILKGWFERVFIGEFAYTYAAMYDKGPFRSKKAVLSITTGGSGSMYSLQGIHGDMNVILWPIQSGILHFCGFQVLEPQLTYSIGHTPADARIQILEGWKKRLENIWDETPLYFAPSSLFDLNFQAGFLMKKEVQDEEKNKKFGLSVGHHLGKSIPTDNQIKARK
UniProt P49757, sequence (P49757 whole entry, looked up): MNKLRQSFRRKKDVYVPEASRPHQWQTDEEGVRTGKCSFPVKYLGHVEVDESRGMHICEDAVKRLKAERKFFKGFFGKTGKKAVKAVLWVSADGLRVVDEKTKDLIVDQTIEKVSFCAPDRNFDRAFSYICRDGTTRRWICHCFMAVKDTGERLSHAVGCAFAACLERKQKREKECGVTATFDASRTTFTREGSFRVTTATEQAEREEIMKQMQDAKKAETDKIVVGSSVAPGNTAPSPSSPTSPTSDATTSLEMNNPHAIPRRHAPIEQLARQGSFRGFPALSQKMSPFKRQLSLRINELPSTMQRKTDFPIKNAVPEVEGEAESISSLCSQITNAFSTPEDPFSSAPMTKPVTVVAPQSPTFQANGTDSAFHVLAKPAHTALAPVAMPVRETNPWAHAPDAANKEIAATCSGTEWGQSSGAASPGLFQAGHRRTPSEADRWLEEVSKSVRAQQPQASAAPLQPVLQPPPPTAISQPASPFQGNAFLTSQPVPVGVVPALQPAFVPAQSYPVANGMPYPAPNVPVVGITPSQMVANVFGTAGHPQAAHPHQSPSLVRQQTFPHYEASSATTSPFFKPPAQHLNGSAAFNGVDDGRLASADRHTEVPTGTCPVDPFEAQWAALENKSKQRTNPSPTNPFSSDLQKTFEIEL
UniProt O43847, sequence (O43847 whole entry, looked up): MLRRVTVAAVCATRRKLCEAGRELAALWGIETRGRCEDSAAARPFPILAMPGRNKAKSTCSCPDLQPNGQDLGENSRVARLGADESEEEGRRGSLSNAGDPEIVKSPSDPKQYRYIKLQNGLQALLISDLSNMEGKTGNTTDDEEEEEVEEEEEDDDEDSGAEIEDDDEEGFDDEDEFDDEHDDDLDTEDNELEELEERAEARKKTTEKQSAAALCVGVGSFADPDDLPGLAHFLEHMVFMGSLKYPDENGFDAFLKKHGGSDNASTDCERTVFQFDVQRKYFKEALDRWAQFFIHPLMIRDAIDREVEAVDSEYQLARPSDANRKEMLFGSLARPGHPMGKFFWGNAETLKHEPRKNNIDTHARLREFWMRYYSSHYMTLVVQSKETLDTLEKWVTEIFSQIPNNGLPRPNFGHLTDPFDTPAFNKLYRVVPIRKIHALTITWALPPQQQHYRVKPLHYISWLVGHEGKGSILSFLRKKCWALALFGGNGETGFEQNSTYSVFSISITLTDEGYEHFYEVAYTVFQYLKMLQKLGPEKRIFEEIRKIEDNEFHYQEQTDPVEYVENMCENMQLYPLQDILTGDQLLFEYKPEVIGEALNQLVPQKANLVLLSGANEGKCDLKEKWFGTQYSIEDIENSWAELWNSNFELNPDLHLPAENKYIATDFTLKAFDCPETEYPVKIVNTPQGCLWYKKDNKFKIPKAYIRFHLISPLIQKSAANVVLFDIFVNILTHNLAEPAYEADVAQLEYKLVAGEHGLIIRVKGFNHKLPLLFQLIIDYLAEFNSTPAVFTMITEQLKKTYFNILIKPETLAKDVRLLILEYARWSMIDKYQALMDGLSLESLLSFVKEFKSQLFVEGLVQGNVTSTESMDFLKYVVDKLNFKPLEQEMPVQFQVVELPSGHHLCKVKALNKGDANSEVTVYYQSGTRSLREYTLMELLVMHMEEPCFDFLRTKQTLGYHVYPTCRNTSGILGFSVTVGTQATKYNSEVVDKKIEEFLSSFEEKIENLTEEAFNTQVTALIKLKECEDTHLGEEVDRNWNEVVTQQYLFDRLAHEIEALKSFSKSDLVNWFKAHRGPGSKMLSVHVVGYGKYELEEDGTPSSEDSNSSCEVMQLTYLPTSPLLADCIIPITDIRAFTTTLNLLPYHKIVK
UniProt Q9H019, sequence (Q9H019 whole entry, looked up): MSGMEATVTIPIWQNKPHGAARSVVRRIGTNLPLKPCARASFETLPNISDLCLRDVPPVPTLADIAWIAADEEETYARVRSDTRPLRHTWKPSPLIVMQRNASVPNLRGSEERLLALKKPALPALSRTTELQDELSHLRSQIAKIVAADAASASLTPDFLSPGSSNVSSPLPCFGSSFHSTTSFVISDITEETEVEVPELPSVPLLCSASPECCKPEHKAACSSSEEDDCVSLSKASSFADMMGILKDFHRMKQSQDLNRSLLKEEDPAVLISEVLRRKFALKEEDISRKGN
UniProt P03886, sequence (P03886 whole entry, looked up): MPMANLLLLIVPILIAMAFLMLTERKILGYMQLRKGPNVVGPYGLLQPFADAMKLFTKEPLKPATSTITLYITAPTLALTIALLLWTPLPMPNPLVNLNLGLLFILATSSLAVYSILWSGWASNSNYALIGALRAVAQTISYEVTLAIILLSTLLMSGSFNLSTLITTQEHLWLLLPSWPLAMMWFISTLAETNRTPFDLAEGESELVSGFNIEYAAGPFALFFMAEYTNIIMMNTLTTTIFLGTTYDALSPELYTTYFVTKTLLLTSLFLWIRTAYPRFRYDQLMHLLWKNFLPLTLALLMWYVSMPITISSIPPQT
UniProt Q9BT67, sequence (Q9BT67 whole entry, looked up): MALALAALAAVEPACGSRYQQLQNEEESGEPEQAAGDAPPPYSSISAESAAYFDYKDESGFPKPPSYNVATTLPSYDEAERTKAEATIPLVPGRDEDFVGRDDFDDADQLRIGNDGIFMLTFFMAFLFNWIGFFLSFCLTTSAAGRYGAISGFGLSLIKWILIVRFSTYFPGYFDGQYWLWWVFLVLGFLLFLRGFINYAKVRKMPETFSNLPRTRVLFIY
UniProt Q86WQ0, sequence (Q86WQ0 whole entry, looked up): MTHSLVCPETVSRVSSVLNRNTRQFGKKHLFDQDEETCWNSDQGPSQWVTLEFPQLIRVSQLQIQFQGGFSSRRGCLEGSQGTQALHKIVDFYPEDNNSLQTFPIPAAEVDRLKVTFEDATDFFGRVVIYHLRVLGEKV

Target	log2 fold change [1]	log2 fold change [2]	log2 fold change [3]	log2 fold change [4]	log2 fold change [5]	log2 fold change [6]	log2 fold change [7]	log2 fold change [8]	log2 fold change [9]	log2 fold change [10]	log2 fold change [11]	log2 fold change [12]	log2 fold change [13]	log2 fold change [14]	log2 fold change [15]	log2 fold change [16]	log2 fold change [17]	log2 fold change [18]	log2 fold change [19]	log2 fold change [20]
NUDT16 (UniProt Q96DE0)	0.081	0	0.111	0.01	-0.034	-0.004	0.014	0.026	-0.085	0.081	0.049	0.03	0.022	-0.039	0.005	0.066	-0.001	-0.001	0.017	0.004
MRPL46 (UniProt Q9H2W6)	-0.025	-0.008	0	0.011	-0.054	-0.001	0.046	0.164	-0.031	-0.075	-0.069	-0.012	0.077	0.029	-0.008	-0.073	0.064	0.03	-0.004	-0.026
NQO1 (UniProt P15559)	-0.064	0.037	0.089	-0.002	-0.06	-0.005	-0.014	0.269 (active)	-0.015	0.065	0.001	-0.053	0.044	0.001	-0.029	-0.035	-0.045	-0.02	-0.038	-0.01
NDUFA4 (UniProt O00483)	-0.134	0.002	0.258	0.042	0.047	0.072	0.038	0.011	0.086	-0.017	0	-0.019	-0.024	-0.098	-0.029	-0.018	-0.009	-0.013	0.032	0.126
MT-ND1 (UniProt P03886)	-0.075	0.031	-0.028	0.097	-0.005	0.032	0.053	0.12	-0.187	0.018	0.104	-0.009	-0.072	0.071	-0.142	-0.142	-0.102	-0.092	-0.115	0.119
MRPL47 (UniProt Q9HD33)	-0.189	-0.107	-0.098	0.096	-0.002	-0.047	-0.012	0.094	-0.004	-0.273	-0.11	0.022	0.003	0.056	0.016	-0.001	0.071	0.181	0.047	-0.083
MTFR1L (UniProt Q9H019)	-0.002	-0.013	-0.202	0.064	-0.001	-0.03	0.077	0.13	0.036	-0.027	0.04	0.048	-0.052	-0.005	0.014	-0.412	0.047	0.003	0.041	-0.05
NDUFB8 (UniProt O95169)	-0.026	-0.047	0.129	0.005	0.033	0.087	-0.026	0.07	-0.008	0.06	0.001	-0.01	-0.004	-0.063	-0.36 (active)	-0.042	0.059	0.003	0.081	0.103
NAT14 (UniProt Q8WUY8)	-0.016	0.079	-0.002	0.014	0.057	0.046	0.135	0.033	0.002	-0.084	-0.061	0.019	-0.033	-0.028	-0.257	-0.185	0.027	-0.074	0.022	-0.187
NUMB (UniProt P49757)	0.016	-0.012	-0.048	0.018	-0.001	0.044	-0.004	-0.009	-0.087	0.021	0.008	-0.05	-0.318 (active)	0.049	-0.062	-0.086	0.053	0.061	0.047	0.079
NRDC isoform 2 (UniProt O43847)	-0.016	0.081	0.012	-0.024	0.021	0.024	0.027	0.057	-0.046	0.049	0.003	-0.033	-0.026	0.011	-0.04	0.053	0.029	0.015	0	0.037
MTHFD1 (UniProt P11586)	0.06	0.058	0.074	-0.019	0.019	-0.021	0.05	0.01	0.013	0.032	0.01	-0.014	-0.068	-0.001	-0.082	-0.102	-0.005	-0.034	-0.023	0.073
NDFIP1 (UniProt Q9BT67)	-0.066	0.07	-0.046	0.077	-0.244	0.046	0.005	0.122	-0.234	-0.168	-0.135	-0.083	0.146	0.084	-0.401	-1.2 (active)	0.302	0.048	0.241	0.152
NUMA1 (UniProt Q14980)	-0.03	-0.006	-0.109	0.017	0.02	0.019	0.031	-0.054	-0.055	-0.211	-0.107	-0.051	-0.123	0.149	0.073	-0.173	-0.02	0.202	-0.018	-0.58 (active)
NR2C2AP isoform 2 (UniProt Q86WQ0)	0.032	0.028	-0.013	0.048	0.041	0.026	-0.08	-0.134	-0.089	-0.013	-0.126	-0.003	-0.062	-0.056	0.012	0.01	-0.026	-0.073	0.057	0.063
MLX (UniProt Q9UH92)	0.038	0.135	-0.057	0.062	0.032	-0.094	-0.041	-0.076	-0.012	-0.143	-0.033	-0.058	-0.132	0.077	-0.163	-0.236	0.14	0.016	0.043	-0.008
